Screening data: PubChem BioAssay, National Center for Advancing Translational Sciences (NCATS)
Shown are actives, neighbours in structure and some others; about 4.8% of the full set was active somewhere.
S2 tox = Viability Counterscreen for Primary qHTS for Inhibitors of ATXN expression. S2 cells (HEK-293 line with an ATXN2-luciferase reporter) viability, CellTiter-Fluor protease fluorescence, 24 h. Potency, µM (top dose mostly 56.7 µM), actives largely listed as cytotoxic. actives 0.49% (n = 400,000). AID 651635, 2014; further: potency means the concentration at half of the fitted maximal effect; nearly all actives have a fitted effect of over 40% in size
ATXN2 expr inh = Primary qHTS for Inhibitors of ATXN expression | HEK-293 ATXN2-luciferase reporter, luminescence, 24 h | actives 0.72% (n = 360,000) | Potency, µM (top dose mostly 57 µM), without a hit: top-dose activity change, negative = inhibition, most hits filed as inhibitors; further: potency means the concentration at half of the fitted maximal effect; on the % scale 0 is the no-effect control and ±100 the full control effect; nearly all actives have a fitted effect of over 55% in size
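ATXN2-luciferase reporter cells (luciferase flanked by upstream and downstream ATXN2 gene portions) were treated 24 h at 37 °C with compounds at up to 57 uM. SteadyGlo luminescence gave expression; GF-AFC fluorescence gave viability.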
USP1-UAF1 inh = Inhibitors of USP1/UAF1: Primary Screen; actives 0.23% (n = 390,000); AID 743255, 2014; Potency, µM (top dose mostly 57.1 µM), for inactives: at the top dose activity change, negative = inhibition, actives largely listed as inhibitors; Ubiquitin carboxyl-terminal hydrolase 1 (Homo sapiens), O94782; recombinant USP1/UAF1, Ub-Rhodamine cleavage fluorescence; further: potency means the concentration at half of the fitted maximal effect; on the % scale 0 is the no-effect control and ±100 the full control effect; nearly all actives have a fitted effect of over 60% in size
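Step one: compound is pinned into 1nM USP1/UAF1 in HEPES pH 7.8 buffer with TCEP. Step two: 15 min room-temperature incubation. Step three: Ub-Rho (150nM final) starts cleavage, tracked by fluorescence over six one-minute reads.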
USP2a block = qHTS Assay for Inhibitors of Ubiquitin-specific Protease USP2a Using CHOP2 as the Reporter; actives 0.01% (n = 330,000); Potency, µM (highest dose often 38.3 µM), without a hit: at the highest dose activity change, negative = inhibition, hits mostly inhibitors; USP2 core, Ub-CHOP2 coupled fluorogenic reporter, 485/531;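 further: potency means the concentration at half of the fitted maximal effect; plate controls were DMSO wells for no effect and full inhibition by NEM control for full effect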
Target sequence (O75604 whole entry, looked up): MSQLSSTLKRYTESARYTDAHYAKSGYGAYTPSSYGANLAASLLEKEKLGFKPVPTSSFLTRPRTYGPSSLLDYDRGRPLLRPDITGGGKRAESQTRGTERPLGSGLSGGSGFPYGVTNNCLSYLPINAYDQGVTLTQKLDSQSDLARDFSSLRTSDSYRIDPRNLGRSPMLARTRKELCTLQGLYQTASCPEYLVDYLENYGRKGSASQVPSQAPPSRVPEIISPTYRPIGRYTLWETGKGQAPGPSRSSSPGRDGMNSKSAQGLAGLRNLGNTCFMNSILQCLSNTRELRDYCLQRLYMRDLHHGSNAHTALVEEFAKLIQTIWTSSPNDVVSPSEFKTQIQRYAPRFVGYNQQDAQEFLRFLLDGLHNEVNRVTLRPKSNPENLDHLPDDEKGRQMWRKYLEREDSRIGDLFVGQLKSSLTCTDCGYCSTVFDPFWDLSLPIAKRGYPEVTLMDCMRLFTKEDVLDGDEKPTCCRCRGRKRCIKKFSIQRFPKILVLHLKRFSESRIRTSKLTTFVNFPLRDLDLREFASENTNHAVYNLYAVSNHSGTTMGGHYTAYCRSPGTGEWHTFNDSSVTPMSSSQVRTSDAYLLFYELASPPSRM
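Cell-free coupled assay: 10nM USP2 core preincubated 30min RT with compound in Tris-HCl pH 8.0/CaCl2/CHAPS buffer, then 25nM Ub-CHOP2 and 25nM reporter substrate; fluorescence (Ex 485/Em 531) read after 60min RT, normalized to NEM inhibition, concentration-response curves fitted.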
IL-1B inflam inh = qHTS for Inhibitors of Inflammasome Signaling: IL-1-beta AlphaLISA Primary Screen; actives 4.7% (n = 360,000); THP-1 LPS/ATP IL-1B secretion, AlphaLISA, 16 h; hits give low values; activity change, % at 57.5 µM; in the data active means activity change below about -50%; inconclusive means mostly about -30% to -49%; further: on the % scale 0 is the no-effect control and ±100 the full control effect
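Secreted IL-1B measured by AlphaLISA bead assay after 16 h compound exposure of THP-1 cells; compounds (final up to 57.5 uM) added 1 h before LPS (250 ng/mL) and ATP (1.25 mM) stimulation; lower signal means less secretion.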
* marks the source's active call; other numbers are inactive results; i = inactive; u = inconclusive; x = no result shown; ! = not confirmed by another sample; [ ] = another dose, or the depositor's remark. Unless noted, the call rests on the fitted dose curve; in most records, active means well fitted curve in the direction sought with a large enough effect; inconclusive means small, poorly fitted or top-dose-only effect, or another doubt; inactive means no such curve, though single readings can be large; an effect the other way counts as inactive or inconclusive.

SMILES | S2 tox | ATXN2 expr inh | USP1-UAF1 inh | USP2a block | IL-1B inflam inh
N#C/C(=C\c1ccc(-c2ccc(Cl)c(C(=O)O)c2)o1)c1nc2ccccc2[nH]1 | x | x | 32µM* | 13% | x
Cc1cc(N2CCCCC2)nc2ccc(NC(=O)c3ccc(Br)o3)cc12 | u | -29% | -19% | 0% | -66*
CCN(CC(=O)NC(C)(C)C)C(=O)c1ccccc1SCC(=O)NC1CCCCCCC1 | i | -12% | -4% | -1% | 42
O=C(Nc1cccc(S(=O)(=O)N2CCCCCC2)c1)C1CCC1 | i | 4% | -16% | 1% | -5
CCC1(O)CC(c2ccccc2)=NN1C(=O)c1ccccc1F (centres undefined) | i | 7% | -14% | x | 1
Cc1ccc(CN2C[C@H](Sc3ccccn3)C[C@H]2C(=O)Nc2ccc3sc(C)nc3c2)s1 | i | x | x | x | x
Cc1ccc(S(=O)(=O)N2CCN(C(=O)c3cc(S(=O)(=O)N(C)C)ccc3N3CCCC3)CC2)c(C)c1 | i | 6% | -19% | -2% | -1
COc1ccc(SC2=C[C@@]3(O)CC[C@@H](O)[C@@](Sc4ccc(OC)cc4)(C2=O)[C@H]3O)cc1 | u | -30% | x | x | 45
Cc1cnc(NC(=O)c2nn(C)cc2[N+](=O)[O-])s1 | i | 14% | -7% | 4% | -94*
Cc1ccc(-n2nnc(-c3nsc(NC(=O)c4ccccc4)n3)c2C)cc1 | i | -31% | -25% | x | x
COCCCNC(=O)C[C@H]1C[C@H](C(=O)N2CCCCC2)[C@@]2(CCc3ccccc3)c3[nH]c4cc(-c5ccco5)ccc4c3CCN2C1=O | u | -19% | -8% | -2% | u
Cc1cc(OCC(=O)N2CCc3ccccc3C2)c(C)cc1Br | i | -3% | -12% | -13% | -55*
Cc1ccc(N(CC(=O)N2CCN(Cc3ccccc3)CC2)S(C)(=O)=O)cc1C | u | u | -22% | -1% | -2
Cc1cccc(C(=O)N[C@H](C(=O)Nc2ncc(C)s2)C(C)C)c1 | i | 8.4µM* | -17% | 0% | u
CCCN(CCC)CCCNC(=O)c1cc2c(-c3ccc(Cl)cc3)nn(C)c2s1 | 25µM* | u | 3% | x | x
CCCCCc1c(-c2ccc(F)cc2F)ncn1CCc1ccccc1OC | u | u | x | x | -100*
CCOC(=O)c1c(O)c2cc(Cl)ccc2n(CC)c1=O | i | -4% | u | 7% | x
COc1ccc(Cc2c(C)nc(N)nc2Cl)cc1 | i | -6% | 0% | 3% | 0
NC(=O)C1CCCNC1 (centres undefined) | i | 4% | -31% | -4% | -57*
CC(C)Sc1nc(-c2ccccc2)cc(=O)[nH]1 | i | 2% | -21% | 0% | -6
CCOc1cc(C(=O)CSc2nnc(CNc3ccc(Cl)cc3)o2)ccc1NC(=O)CC | 20µM* | 32µM* | -4% | -11% | -103*
c1ccc2sc(SSc3nc4ccccc4s3)nc2c1 | i | 13%[25.6 µM] | x | x | x
Cc1ccc(C(=O)NC(=S)Nc2ccc(CN3CCCCC3)cc2)c(C)c1 | i | -13% | -20% | 1% | -53*
O=c1[nH]n2c(=O)c3c([nH]c2c1N=Nc1cccc(Cl)c1)CCC3 | u | -6% | -14% | 3% | 15
Oc1ccc(F)c2cccnc12 | i | -6% | -13% | 2% | -70*
SMILES | S2 tox | ATXN2 expr inh | USP1-UAF1 inh | USP2a block | IL-1B inflam inh
COc1ccc(CCNc2nc(-c3ccc(C)cc3)cc(C(F)F)n2)cc1OC | i | -7% | -14% | x | x
Cc1ccc(C)c(S(=O)(=O)N2CCN(Cc3ccc(O)c4ncccc34)CC2)c1 | i | 8.9µM* | -22% | 3% | 103
Cc1ccc2c(c1)C(=O)N1[C@H]3c4ccccc4OC[C@@H]3[C@H](c3ccccc3)[C@]1(C)C(=O)N2 | i | 14% | -27% | 1% | -62*
CCCCc1c(-c2ccccc2OC)ncn1Cc1cccc(-c2ccccc2)c1 | u | 28µM* | x | x | -98*
c1ccc(CNc2nc(NCC3CC3)nc3cc(-c4ccccc4)sc23)cc1 | u | u | x | x | -116*
CS(=O)(=O)c1ccc(Cl)c(NC(=O)CCl)c1 | u | u | -4% | 1% | -100*
Cc1cc2nc(-c3ccc(SCC(=O)N4CCc5ccccc54)nc3)[nH]c2cc1C | 18µM* | u | -24% | 0% | 109
OC(c1cccnc1)c1ccc2c(c1)CN(Cc1cccc3c1OCO3)CCO2 (centres undefined) | i | x | x | x | x
CCOC(=O)COc1cc(N2C(=O)CSCC2=O)c(Cl)cc1Cl | i | -4% | -17% | 1% | -99*
Cc1ccc(C(=O)Nc2c(-c3cccs3)c(=O)c3ccccc3n2C)cc1 | u | -9% | -14% | 0% | -29
OCc1ccc(O)c2ncccc12 | i | u | -10% | 1% | 80
COc1cccc(-c2nc(SCC(=O)NC3CCCC3)c(-c3ccc(F)cc3)[nH]2)c1 | x | x | -22% | x | x
c1ccc(C[C@H]2CN=C(Nc3ccccc3)N2CCC2CCCC2)cc1 | i | -19% | -25% | 1% | u
OC(c1ccc(F)cc1)c1ncc(-c2cccc3ccccc23)[nH]1 (centres undefined) | i | 9% | x | x | -3
Cc1ccn2c(Nc3c(C)cccc3C)c(-c3ccc(Cl)s3)nc2c1 | u | -16% | -11% | x | x
COc1ccc(-c2[nH]c3ccccc3c2SCCN)cc1 | i | -24% | -6% | 1% | -59*
O=C(Nc1ccccc1)c1cn2ccccc2n1 | i | 11µM* | -18% | 1% | 8
Cc1ccc(Cn2c(C)cc3c(c2=O)C(c2cccs2)C(C#N)=C(N)O3)cc1 (centres undefined) | i | -11% | -11% | 1% | 0
CNC1=C(N(C(C)=O)c2ccc(Br)cc2)C(=O)c2ccccc2C1=O | x | u | u | 4% | -78*
